Our source for the outcome and AC50 values is PubChem BioAssay (EPA / NIEHS).

Activity calls are given as the source filed them. The calls were made as follows: active = hit-call score of the fitted dose curve at least 0.9, where 1 is the maximum; inactive = score below 0.9.

Read-out in one experiment: growth arrest and DNA damage 45 (GADD45A), GADD45A (gene 1647)
Nature of the experiment: LTEA_HepaRG_GADD45A: Life Technologies and Expression Analysis (LTEA) Assay for growth arrest and DNA damage 45 (GADD45A) using HepaRG (AID 2283458). Conditions: mRNA level, 48 h; actives raise or lower the signal. The method in brief: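 Differentiated HepaRG cells were exposed in duplicate for 48 h in serum-free induction medium to 8-point half-log concentrations up to 100 uM in 0.5% DMSO. GADD45A mRNA was measured by TaqMan qRT-PCR, normalized to ACTB, GAPDH and POLR2A, with bidirectional fitting versus DMSO.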
Regarding `CCOC(=O)c1ccc(O)cc1`, the result was inactive.
On the same count and under the same terms, with `CCCN(CCC)c1c([N+](=O)[O-])cc(C(F)(F)F)c(N)c1[N+](=O)[O-]` the entry was “inactive”.
`O=C(c1ccccc1)C1CCCCC1`: the result was inactive.
In the case of `C=CCOC(Cn1ccnc1)c1ccc(Cl)cc1Cl` (stereo unspecified), the concentration at half-maximal activity (AC50) – broadly, the concentration giving half of the maximal activity seen – is 59.1 µM (active).
In the case of `CC(C)CCCCCCc1ccc(O)cc1`, the molecule was classed as inactive.
Consider `COCCO`, for which the outcome was inactive.
On the same count and under the same terms, under `N[C@@H](Cc1cc(I)c(Oc2ccc(O)c(I)c2)c(I)c1)C(=O)O` stands “inactive”; under `COc1c(Cl)ccc(Cl)c1C(=O)O`, “inactive”.
As for `CCC(C)OC(=O)N1CCCCC1CCO` (stereo unspecified), the outcome was inactive.
On the same count and under the same terms, under `CC(C)(C)[C@@H](O)[C@@H](Cc1ccc(Cl)cc1)n1cncn1` stands “inactive”.
With `O=C(O)C1(C(=O)Nc2ccc(Cl)cc2Cl)CC1`, the AC50 was 80.7 µM (active).
Turning to `OB(O)O`, the molecule was classed as inactive.
Regarding `CC(=O)[C@H]1CC[C@H]2[C@@H]3CCC4=CC(=O)CC[C@]4(C)[C@H]3CC[C@]12C`, the AC50 was 47.8 µM (active).
On to `CCCCC(CC)CN1C(=O)C2C3C=CC(C3)C2C1=O` (stereo unspecified), for which the molecule was classed as inactive.
Turning to `CCN(Cc1c(F)cccc1Cl)c1c([N+](=O)[O-])cc(C(F)(F)F)cc1[N+](=O)[O-]`, the outcome was inactive.
The same measure, in the same setting: under `C[C@]12C[C@H](O)[C@H]3[C@@H](CCC4=CC(=O)CC[C@@]43C)[C@@H]1CC[C@@H]2C(=O)CO` stands “inactive”.
`C#CCOC(=O)[C@@H](C)Oc1ccc(Oc2ncc(Cl)cc2F)cc1`: the AC50 is 12.4 µM (active).
In the case of `Cc1nn(C)c(Oc2ccccc2)c1C=NOCc1ccc(C(=O)OC(C)(C)C)cc1`, the AC50 was 4.15 µM (active).
For `CCOC(=O)C(C)Oc1ccc(Oc2nc3ccc(Cl)cc3o2)cc1` (stereo unspecified), the result was inactive.
`CCOC(=O)COc1cc(-n2ncc(C(F)(F)F)c(C)c2=O)c(F)cc1Cl`: the outcome was inactive.
Turning to `Oc1ccc(C(c2ccc(O)cc2)C(Cl)(Cl)Cl)cc1`, the AC50 is 90.9 µM (active).
For `c1ccc(Nc2ccccc2)cc1`, the outcome was inactive.
On to `CCCOC(=O)c1ccc(C(=O)OCCC)nc1`, for which the call was inactive.
With `CCCCC(CC)COC(=O)c1ccccc1C(=O)O` (stereo unspecified), the result was inactive.
In the case of `CCSC(=O)N(CC(C)C)CC(C)C`, the result was inactive.
Regarding `CCCCOC(=O)C(C)Oc1ccc(Oc2ccc(C(F)(F)F)cn2)cc1` (stereo unspecified), the outcome was inactive.
On the same count and under the same terms, under `CCOC(=O)C(C)Oc1ccc(Oc2cnc3cc(Cl)ccc3n2)cc1` (stereo unspecified) stands “inactive”.

Read-out in another experiment: Forkhead box O3 (FOXO3), FOXO3 (gene 2309)
As to the kind of experiment: LTEA_HepaRG_FOXO3: Life Technologies and Expression Analysis (LTEA) Assay for Forkhead box O3 (FOXO3) using HepaRG (AID 2283459). Conditions: mRNA level, 48 h; actives raise or lower the signal. The method in brief:
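Differentiated human HepaRG cells, 48 h post-plating, exposed in duplicate for 48 h in serum-free induction medium; 8-point half-log series from 100 uM in 0.5% DMSO. FOXO3 mRNA by TaqMan qRT-PCR, normalized to ACTB/GAPDH/POLR2A; bidirectional fit versus DMSO.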
Consider `CCOC(=O)c1ccc(O)cc1`, for which the result was inactive.
`CCCN(CCC)c1c([N+](=O)[O-])cc(C(F)(F)F)c(N)c1[N+](=O)[O-]`: the AC50 is 50 µM (active).
Consider `O=C(c1ccccc1)C1CCCCC1`, for which the result was inactive.
Same read-out and setting: with `C=CCOC(Cn1ccnc1)c1ccc(Cl)cc1Cl` (stereo unspecified) the entry was “inactive”; with `CC(C)CCCCCCc1ccc(O)cc1`, “inactive”.
The same measure, in the same setting: under `COCCO` stands “inactive”; under `N[C@@H](Cc1cc(I)c(Oc2ccc(O)c(I)c2)c(I)c1)C(=O)O`, “inactive”; under `COc1c(Cl)ccc(Cl)c1C(=O)O`, “inactive”.
Still for that read-out and setting: with `CCC(C)OC(=O)N1CCCCC1CCO` (stereo unspecified) the entry was “inactive”; with `CC(C)(C)[C@@H](O)[C@@H](Cc1ccc(Cl)cc1)n1cncn1`, “inactive”.
Take `O=C(O)C1(C(=O)Nc2ccc(Cl)cc2Cl)CC1`: the molecule was classed as inactive.
Same read-out and setting: with `OB(O)O` the entry was “inactive”.
Take `CC(=O)[C@H]1CC[C@H]2[C@@H]3CCC4=CC(=O)CC[C@]4(C)[C@H]3CC[C@]12C`: the outcome was inactive.
On the same count and under the same terms, with `CCCCC(CC)CN1C(=O)C2C3C=CC(C3)C2C1=O` (stereo unspecified) the entry was “inactive”.
Same read-out and setting: with `CCN(Cc1c(F)cccc1Cl)c1c([N+](=O)[O-])cc(C(F)(F)F)cc1[N+](=O)[O-]` the entry was “inactive”.
As for `C[C@]12C[C@H](O)[C@H]3[C@@H](CCC4=CC(=O)CC[C@@]43C)[C@@H]1CC[C@@H]2C(=O)CO`, the outcome was inactive.
On the same count and under the same terms, with `C#CCOC(=O)[C@@H](C)Oc1ccc(Oc2ncc(Cl)cc2F)cc1` the entry was “inactive”; with `Cc1nn(C)c(Oc2ccccc2)c1C=NOCc1ccc(C(=O)OC(C)(C)C)cc1`, “inactive”.
The same measure, in the same setting: under `CCOC(=O)C(C)Oc1ccc(Oc2nc3ccc(Cl)cc3o2)cc1` (stereo unspecified) stands “inactive”; under `CCOC(=O)COc1cc(-n2ncc(C(F)(F)F)c(C)c2=O)c(F)cc1Cl`, “inactive”.
Consider `Oc1ccc(C(c2ccc(O)cc2)C(Cl)(Cl)Cl)cc1`, for which the AC50 was 82.9 µM (active).
Consider `c1ccc(Nc2ccccc2)cc1`, for which the result was inactive.
Take `CCCOC(=O)c1ccc(C(=O)OCCC)nc1`: the result was inactive.
Consider `CCCCC(CC)COC(=O)c1ccccc1C(=O)O` (stereo unspecified), for which the molecule was classed as inactive.
As for `CCSC(=O)N(CC(C)C)CC(C)C`, the outcome was inactive.
Still for that read-out and setting: under `CCCCOC(=O)C(C)Oc1ccc(Oc2ccc(C(F)(F)F)cn2)cc1` (stereo unspecified) stands “inactive”; under `CCOC(=O)C(C)Oc1ccc(Oc2cnc3cc(Cl)ccc3n2)cc1` (stereo unspecified), “inactive”.

Read-out in a further experiment: ABC Transporter (ABCB1), ABCB1 (gene 5243)
Nature of the experiment: LTEA_HepaRG_ABCB1: Life Technologies and Expression Analysis (LTEA) Assay for ABC Transporter (ABCB1) using HepaRG (AID 2283460). The conditions noted are these: mRNA level, 48 h; actives raise or lower the signal. The method in brief:
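HepaRG cells exposed in duplicate for 48 h in serum-free induction medium to eight half-log concentrations up to 100 uM in 0.5% DMSO. ABCB1 mRNA quantified by qRT-PCR, normalised to ACTB, GAPDH and POLR2A; fitted bidirectionally versus DMSO.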
As to `CCOC(=O)c1ccc(O)cc1`, the result was inactive.
For `CCCN(CCC)c1c([N+](=O)[O-])cc(C(F)(F)F)c(N)c1[N+](=O)[O-]`, the AC50 was 18 µM (active).
As to `O=C(c1ccccc1)C1CCCCC1`, the call was inactive.
Same read-out and setting: with `C=CCOC(Cn1ccnc1)c1ccc(Cl)cc1Cl` (stereo unspecified) the entry was “inactive”; with `CC(C)CCCCCCc1ccc(O)cc1`, “inactive”.
On to `COCCO`, for which the outcome was inactive.
With `N[C@@H](Cc1cc(I)c(Oc2ccc(O)c(I)c2)c(I)c1)C(=O)O`, the AC50 was 73.3 µM (active).
`COc1c(Cl)ccc(Cl)c1C(=O)O`: the molecule was classed as inactive.
The same measure, in the same setting: with `CCC(C)OC(=O)N1CCCCC1CCO` (stereo unspecified) the entry was “inactive”.
For the molecule `CC(C)(C)[C@@H](O)[C@@H](Cc1ccc(Cl)cc1)n1cncn1`, the AC50 is 8.74 µM (active).
Same read-out and setting: under `O=C(O)C1(C(=O)Nc2ccc(Cl)cc2Cl)CC1` stands 50 µM (active).
On to `OB(O)O`, for which the result was inactive.
With `CC(=O)[C@H]1CC[C@H]2[C@@H]3CCC4=CC(=O)CC[C@]4(C)[C@H]3CC[C@]12C`, the AC50 was 79.3 µM (active).
The same measure, in the same setting: under `CCCCC(CC)CN1C(=O)C2C3C=CC(C3)C2C1=O` (stereo unspecified) stands 12.5 µM (active).
Take `CCN(Cc1c(F)cccc1Cl)c1c([N+](=O)[O-])cc(C(F)(F)F)cc1[N+](=O)[O-]`: the molecule was called inactive.
As for `C[C@]12C[C@H](O)[C@H]3[C@@H](CCC4=CC(=O)CC[C@@]43C)[C@@H]1CC[C@@H]2C(=O)CO`, the AC50 is 70 µM (active).
As to `C#CCOC(=O)[C@@H](C)Oc1ccc(Oc2ncc(Cl)cc2F)cc1`, the call was inactive.
For `Cc1nn(C)c(Oc2ccccc2)c1C=NOCc1ccc(C(=O)OC(C)(C)C)cc1`, the AC50 is 9.19 µM (active).
In the case of `CCOC(=O)C(C)Oc1ccc(Oc2nc3ccc(Cl)cc3o2)cc1` (stereo unspecified), the result was inactive.
Take `CCOC(=O)COc1cc(-n2ncc(C(F)(F)F)c(C)c2=O)c(F)cc1Cl`: the result was inactive.
For `Oc1ccc(C(c2ccc(O)cc2)C(Cl)(Cl)Cl)cc1`, the molecule was called inactive.
The same measure, in the same setting: under `c1ccc(Nc2ccccc2)cc1` stands “inactive”; under `CCCOC(=O)c1ccc(C(=O)OCCC)nc1`, “inactive”.
As to `CCCCC(CC)COC(=O)c1ccccc1C(=O)O` (stereo unspecified), the AC50 is 74.9 µM (active).
On to `CCSC(=O)N(CC(C)C)CC(C)C`, for which the molecule was classed as inactive.
Same read-out and setting: with `CCCCOC(=O)C(C)Oc1ccc(Oc2ccc(C(F)(F)F)cn2)cc1` (stereo unspecified) the entry was “inactive”; with `CCOC(=O)C(C)Oc1ccc(Oc2cnc3cc(Cl)ccc3n2)cc1` (stereo unspecified), “inactive”.
